The panel holds about 83,000 compounds, 20% with a hit somewhere; the sample as a whole holds those more often.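 The endpoint reported here, percent growth, reads 100 for growth as untreated, 0 for no net growth and -100 for all cells dead.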 Active and inactive are the calls of the source. Rule for the calls: active = growth percent below 10; inactive = the rest.
How the values were obtained:
Experiment in all cases: NCI-60 one-dose screen, 48 h (100 = growth as untreated, 0 = no growth, -100 = all killed)
Settings in all cases: 10 µM unless noted
[1] = system: NCI-H23 lung
[2] = system: NCI-H226 lung
[3] = system: NCI-H322M lung
[4] = system: HOP-62 NSCLC
[5] = system: NCI-H460 lung
[6] = system: HOP-92 NSCLC
[7] = system: NCI-H522 lung
[8] = system: A549/ATCC NSCLC
[9] = system: 786-0 renal
[10] = system: COLO 205 colon
[11] = system: DU-145 prostate
[12] = system: K-562 leukemia
[13] = system: MALME-3M melanoma
[14] = system: MDA-MB-231 breast
[15] = system: RXF 393 renal
[16] = system: SF-268 CNS
[17] = system: SF-295 CNS
[18] = system: SF-539 CNS
[19] = system: UACC-257 melanoma
[20] = system: M14 melanoma

Measured: growth

O=C1C(=Cc2cn(Cc3ccccc3)c3ccccc23)C(=O)N(Cc2ccccc2)C(=O)N1Cc1ccccc1
active: [2] -49.4%
inactive: [1] 87.8% | [3] 105% | [4] 85.5% | [5] 36% | [6] 90.9% | [7] 87.6% | [8] 80.1% | [9] 93.3% | [10] 26.4% | [11] 110% | [12] 81.5% | [13] 105% | [14] 89.3% | [15] 57.6% | [16] 87.5% | [17] 34.4% | [18] 83.5% | [19] 52.9% | [20] 104%

O=C1C(Cl)=C(N2CCOCC2)C(=O)c2ccccc21
active: [6] -75.2% | [12] -36.7%
inactive: [1] 85.2% | [2] 104% | [3] 122% | [4] 105% | [5] 101% | [7] 75.1% | [8] 101% | [9] 111% | [10] 106% | [11] 114% | [13] 48.2% | [14] 84.2% | [15] 129% | [16] 87.6% | [17] 92.9% | [18] 117% | [19] 54.4% | [20] 105%

CC(=O)O[C@H](C[C@H](C(C)C)N(C)C(=O)[C@@H](NC(=O)[C@H]1CCCCN1C)C(C)C)c1cccc(C(=O)N[C@@H](Cc2ccccc2)C[C@H](C)C(=O)O)n1
inactive: [1] 32.6% | [2] 61.6% | [3] 40.7% | [4] 23% | [6] 54.5% | [9] 13.6% | [13] 74.3% | [14] 11.8% | [15] 34.5% | [16] 23.1% | [19] 48.4%
active: [5] 4.27% | [7] -12.7% | [8] 8.55% | [10] -64% | [11] 0.44% | [12] 7.66% | [17] 5.65% | [18] -2.97% | [20] 1.68%

COC(=O)[C@@H](C)C[C@H](Cc1ccccc1)NC(=O)c1csc([C@@H](C[C@H](C(C)C)N(C)C(=O)[C@H](C)NC(=O)[C@H]2CCCN2C)OC(C)=O)n1
inactive: [1] 60.8% | [2] 68.2% | [3] 63.7% | [4] 63.6% | [5] 30.9% | [6] 37.6% | [8] 83% | [9] 45% | [10] 22.8% | [11] 51.6% | [12] 11.5% | [13] 56.2% | [14] 63.6% | [15] 21.8% | [16] 53.9% | [17] 31.1% | [18] 39.9% | [19] 36.4% | [20] 37.5%
active: [7] -10.7%

C/C(=C\c1cc(C(F)(F)F)nn1CCNC(=O)OC(C)(C)C)[C@@H]1C[C@@H]2O[C@]2(C)CCC[C@H](C)[C@H](O)[C@@H](C)C(=O)C(C)(C)[C@@H](O)CC(=O)O1
inactive: [1] 59.2% | [2] 77.4% | [3] 72.3% | [4] 78.8% | [5] 30.5% | [6] 66.4% | [7] 63.5% | [8] 54.3% | [9] 67.8% | [10] 30.6% | [11] 63.2% | [12] 31.9% | [13] 70% | [14] 58.8% | [15] 53.2% | [16] 60.4% | [17] 75.5% | [18] 57.5% | [19] 83.5% | [20] 50.1%

CCC1CN1CCCCN1CC1CC (stereo not given)
inactive: [1] 104% | [2] 98.3% | [3] 96.7% | [4] 113% | [5] 113% | [6] 116% | [7] 95.6% | [8] 104% | [9] 104% | [10] 112% | [11] 108% | [12] 114% | [13] 91.6% | [14] 96.7% | [15] 105% | [16] 103% | [17] 95.3% | [18] 100% | [19] 97% | [20] 98%

CCCCCCCCCCCCCCCCCC1OC[C@@H](COC(=O)O[C@@H](C(=O)O[C@H]2C[C@@]3(O)[C@@H](OC(=O)c4ccccc4)[C@@H]4[C@]5(OC(C)=O)CO[C@@H]5C[C@H](O)[C@@]4(C)C(=O)[C@H](OC(C)=O)C(=C2C)C3(C)C)[C@@H](NC(=O)c2ccccc2)c2ccccc2)O1 (stereo not given in full)
inactive: [1] 54.2% | [2] 83.4% | [3] 55.7% | [4] 68.4% | [5] 20.4% | [6] 66.4% | [7] 57.6% | [8] 47.5% | [9] 90.6% | [10] 13.1% | [11] 45.1% | [12] 46.6% | [13] 50.5% | [14] 60.5% | [15] 63.1% | [16] 66% | [17] 61% | [18] 51.9% | [19] 69.8% | [20] 38.8%

CCOC(=O)[C@@H](C)C[C@H](Cc1ccccc1)NC(=O)c1csc([C@@H](C[C@H](C(C)C)N(C)C(=O)[C@H](CC)NC(=O)[C@H]2CCCCN2C)OC(C)=O)n1
active: [5] 6.53% | [7] -22.8% | [8] 7.92% | [9] 8.33% | [10] -61.6% | [11] 5.21% | [12] 6.71% | [14] 5.4% | [17] 1.53% | [18] -9.33% | [20] -25.7%
inactive: [1] 28.4% | [2] 65.2% | [3] 43.1% | [4] 20.2% | [6] 41.5% | [13] 71.7% | [15] 28.8% | [16] 29.1% | [19] 39.1%

COc1ccc(Nc2ccc([N+](=O)[O-])cc2[N+](=O)[O-])cc1CN(CCCl)CCCl
active: [5] 7.13% | [15] -1.08%
inactive: [1] 18.4% | [2] 39.7% | [3] 45.8% | [4] 35.8% | [6] 39.2% | [7] 21.1% | [8] 33.5% | [9] 18.4% | [10] 38% | [11] 35.8% | [12] 24.4% | [13] 55.1% | [14] 44.1% | [16] 24.9% | [17] 37.6% | [18] 15.9% | [19] 62.9% | [20] 46.7%

CCCCCCCCCCCCNC(c1ccccc1)C(O)c1ccccc1 (stereo not given)
inactive: [1] 78.7% | [2] 103% | [3] 88.2% | [4] 90.3% | [5] 93.4% | [6] 80.7% | [7] 69.1% | [8] 84.7% | [9] 79.3% | [11] 83.5% | [12] 24.1% | [13] 68.3% | [14] 39.9% | [15] 59% | [16] 79% | [17] 107% | [18] 87.9% | [19] 99.9% | [20] 93.3%
active: [10] -30.7%

COC(=O)[C@H](Cc1ccccc1)NC(=O)c1csc([C@@H](C[C@H](C(C)C)N(C)C(=O)[C@@H](NC(=O)[C@H]2CCCN2C)C2CC2)OC(C)=O)n1
active: [5] 4.53% | [6] 8.6% | [7] 0.953% | [10] -26.7% | [11] 7.69% | [12] 1.55% | [14] 6.1% | [17] -4.82% | [18] -24.9% | [20] 1.22%
inactive: [1] 35.9% | [2] 58% | [3] 50.3% | [4] 34.9% | [8] 23.2% | [9] 31.6% | [13] 62.9% | [15] 23.3% | [16] 24.4% | [19] 61.9%

CC[C@]12C=CCN3CC[C@@]4(c5ccc(OC)cc5N(C)[C@H]4[C@@](O)(C(=O)OC)[C@@H]1OC(=O)CCCC[P+](c1ccccc1)(c1ccccc1)c1ccccc1)[C@@H]32
active: [1] 6.4% | [6] -30% | [7] -5.5% | [10] -93.7% | [13] -35.8% | [14] -2.41% | [15] -13.3% | [19] 2.15%
inactive: [2] 15.1% | [3] 47.1% | [4] 26.4% | [5] 18.4% | [8] 22.1% | [9] 57.2% | [11] 14.7% | [12] 21.7% | [16] 16.2% | [17] 58.1% | [18] 19% | [20] 29.4%

Brc1ccc2c(c1)c(-c1nc(-c3c[nH]c4ncccc34)cs1)cn2CCN1CCCCC1
inactive: [1] 89% | [2] 80% | [3] 65.6% | [4] 88.7% | [5] 67.4% | [6] 37.1% | [7] 68.8% | [8] 67.5% | [9] 53% | [10] 37.7% | [11] 82.6% | [13] 100% | [14] 62.1% | [15] 60.4% | [16] 75.9% | [17] 91.5% | [18] 87.3% | [19] 96.7% | [20] 15.8%
active: [12] -15.7%

Source: PubChem BioAssay (NCI)
